Reference: PubChem BioAssay AID435000 (NMMLSC, 2010)
Some of the results follow. The source made the active and inactive calls.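 Rule for the calls: active = fluorescence response below 15%; inactive = the rest.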

Assay: yeast superoxide dye artefact check – S. cerevisiae BY4741, flow cytometry, artefact control for yeast caloric restriction mimetic project (AID 435000);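 note: percent of the mean fluorescence averaged over all compound wells on the plate; lower means stronger quenching of DHE signal or ROS scavenging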
Settings: S. cerevisiae BY4741, DHE fluorescence, at 10 µM, active compounds read low

Row | SMILES | fluorescence response
1 | CCN(CC)C(=O)CSc1nnc(-c2cccc(OC)c2)o1 | 110% (inactive)
2 | CC(C)(C)NC(=O)COc1ccc(CNc2ccc3[nH]c(=O)[nH]c3c2)cc1 | 94.4% (inactive)
3 | CC(C)NC(=O)/C(C#N)=C\c1ccc(N(C)C)c(Br)c1 | 92.3% (inactive)
4 | COc1ccc(C)cc1S(=O)(=O)Nc1cccc(Cl)c1Cl | 102% (inactive)
5 | COc1cccc(NC(=O)NCCN2CCCCC2)c1 | 93.8% (inactive)
6 | Cn1c(Nc2ccccc2)cc(=O)n(C)c1=O | 113% (inactive)
7 | Cc1ccc2cccc(S(=O)(=O)N3CCN(c4ccccc4F)CC3)c2n1 | 104% (inactive)
8 | Cc1ccccc1NC(=O)NCC1CCN(Cc2cccc(Cl)c2)CC1 | 101% (inactive)
9 | CN1CCN(c2cc3c(cc2F)c(=O)c(C(=O)O)cn3CCF)CC1 | 100% (inactive)
10 | Cc1ccc(-c2nn(C(C)(C)C)c3ncnc(N)c23)cc1 | 99.5% (inactive)
11 | CCn1c2ccccc2c2cc(NC(=O)CNC)ccc21 | 112% (inactive)
12 | Cc1ccc(-c2nc(CSCC(=O)NC3CCN(Cc4ccccc4)CC3)c(C)o2)cc1 | 94.6% (inactive)
13 | Cc1ccc(-c2nc(CS(=O)CC(=O)N3CCN(c4ncccn4)CC3)c(C)o2)cc1 (configuration not stated) | 95.7% (inactive)
14 | O=C(CN1CCN(c2ccccn2)CC1)Nc1ccc(Br)cc1 | 97% (inactive)
15 | O=C(CSc1ccc(-c2ccc(-n3cccn3)cc2)nn1)Nc1ccc([N+](=O)[O-])cc1 | 88.8% (inactive)
16 | O=C(Nc1cccc(Cl)c1Cl)c1ccccc1NC(=O)C1CC=CCC1C(=O)O (configuration not stated) | 89.9% (inactive)
17 | CNC(=O)c1cccc2nc3ccccc3nc12 | 105% (inactive)
18 | CCCC(C)C(=O)OCC(=O)Nc1c(Br)cc(C)cc1Br (configuration not stated) | 89.1% (inactive)
19 | O=C(Nc1ccc(Br)cn1)c1ccc([N+](=O)[O-])cc1Cl | 94% (inactive)
20 | Cc1cc(C(F)F)n2nc(C(=O)Nc3ccc(S(=O)(=O)NC45CC6CC(CC(C6)C4)C5)cc3)nc2n1 | 104% (inactive)
21 | Cc1ccc(-c2nnc(Nc3ccc(C(=O)N(C)C)cc3)c3ccccc23)cc1S(N)(=O)=O | 113% (inactive)
22 | Cc1ccc(C23CC4CC(CC(C(=O)NCC(=O)O)(C4)C2)C3)cc1 | 94.6% (inactive)
